# Experimental data taken from the supplement of paper PMC6555819.
# Legend:
# Assay in all cases: PBM binding z-score (relative to random genomic background probes); higher = stronger binding; sequences stand for … in GC…GCGATTGACAGCGTAGAATGAAGG
# [1] = test system: PPARg:RXRa DBDmut IVT, anti-RXR (DBD mutation: RXRa K156A/R161A, NR concentration 270 nM, RXRa partner concentration 90 nM)
# In short: (§1)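 Ligand-free nuclear receptor dimers were applied to custom Agilent 4×180K protein-binding microarrays whose double-stranded probes carried direct-repeat seeds, single-nucleotide variants, half-site ablations and random human genomic background sequences in 34-nt variable regions. Incubation lasted 1 h. Binding z-scores were computed against the random background probes from regression-normalized fluorescence.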
# [2] = test system: PPARg:RXRa IVT, anti-PPARg (NR concentration 270 nM, RXRa partner concentration 90 nM)
# In short: as §1
# [3] = test system: PPARg DBDmut:RXRa IVT, anti-PPARg (DBD mutation: PPARg1 K132A/R137A, NR concentration 270 nM, RXRa partner concentration 90 nM)
# In short: as §1
# [4] = test system: PPARg DBDmut IVT, anti-PPARg (DBD mutation: PPARg1 K132A/R137A, NR concentration 270 nM)
# In short: as §1
# [5] = test system: PPARg homodimer (NR concentration 180 nM)
# In short: as §1
# [6] = test system: PXR:RXRa (NR concentration 270 nM, RXRa partner concentration 90 nM)
# In short: as §1
# [7] = test system: PXR homodimer (NR concentration 270 nM)
# In short: as §1
# [8] = test system: RARa:RXR (NR concentration 270 nM, RXRa partner concentration 90 nM)
# In short: as §1
# [9] = test system: RARa homodimer (NR concentration 270 nM)
# In short: as §1
# [10] = test system: RARb:RXRa (NR concentration 270 nM, RXRa partner concentration 90 nM)
# In short: as §1
# [11] = test system: RARb homodimer (NR concentration 270 nM)
# In short: as §1
# [12] = test system: RARg:RXRa (NR concentration 270 nM, RXRa partner concentration 90 nM)
# In short: as §1
# [13] = test system: RARg homodimer (NR concentration 270 nM)
# In short: as §1
# [14] = test system: RXRa DBDmut IVT, anti-RXR (DBD mutation: RXRa K156A/R161A, NR concentration 90 nM)
# In short: as §1
# [15] = test system: RXRa homodimer (NR concentration 180 nM)
# In short: as §1
# [16] = test system: THRa:RXRa (NR concentration 90 nM, RXRa partner concentration 90 nM)
# In short: as §1
# [17] = test system: THRa homodimer (NR concentration 90 nM)
# In short: as §1
# [18] = test system: VDR:RXRa (NR concentration 270 nM, RXRa partner concentration 90 nM)
# In short: as §1
# [19] = test system: VDR homodimer (NR concentration 270 nM)
# In short: as §1
Sequence,PBM binding z-score [1],PBM binding z-score [2],PBM binding z-score [3],PBM binding z-score [4],PBM binding z-score [5],PBM binding z-score [6],PBM binding z-score [7],PBM binding z-score [8],PBM binding z-score [9],PBM binding z-score [10],PBM binding z-score [11],PBM binding z-score [12],PBM binding z-score [13],PBM binding z-score [14],PBM binding z-score [15],PBM binding z-score [16],PBM binding z-score [17],PBM binding z-score [18],PBM binding z-score [19]
CGTCAAAGTTCAACGAAGGTAACGTAAAGCACGC,0.66,1.92,0.175,0.224,2.37,4.52,2.37,3.37,0.936,5.18,4.08,5.47,6.39,4.2,4.5,4.52,0.29,4.39,3.33
CCTTACGGGTCACGAGGTTATATCACGACGAGCG,4.44,5.64,1.38,0.342,2.85,4.59,0.517,5.8,0.866,4.5,3.93,6.16,5.48,1.94,7.11,3.77,1.34,5.38,2.09
AGAATGAGGTTATTAAGATTAGGGAATTGCGGTC,2.99,2.43,1.23,0.542,1.01,1.02,0.66,1.52,0.918,1.47,0.809,1.27,0.836,2,1.72,2.05,0.933,1.29,1.29
CCAGACAGGTGAAAGGTTACTCAGTCTGGTACGC,1.76,3.47,-0.162,0.368,1.65,2.74,0.256,4.24,0.58,2.22,1.91,3.02,1.52,0.385,4.22,1.72,0.13,2.35,0.149
GCTCGGAGAACAAGGTCAGAGCTTTGTCCGTAGA,0.447,0.471,-0.968,-1.78,0.759,1.73,-0.538,1.79,-0.831,2.86,2.36,2.39,2.24,0.418,2.16,2.58,0.95,1.5,0.151
CTCGAAAGGTCGGTTGAGGTGAGTATACGGATAA,-0.0424,0.699,0.597,-0.651,0.927,3.19,-0.354,3.13,0.103,2.98,2.15,2.63,2.54,0.556,1.95,5.09,1.33,2.14,0.68
AAGACAGGGTCATCGTAGGCCAGAGTACGCACAG,1.48,2.99,0.884,0.174,1.25,4.95,0.0301,4.92,0.453,4.23,3.6,5.67,5.54,3.14,6.69,4.37,1.12,5.14,3.34
CTCGAAAGGTCGTGATCAGGTGAGTATACCAAAC,0.796,1.71,1.37,0.63,2.1,3.28,-0.0349,4.26,0.477,3.96,2.66,4.85,3.85,1.9,4.72,4.04,0.717,3.22,0.668
TAGCTTAGGTCATTCAGGGGCCAGTATAGAAAGC,1.24,1.84,0.465,1.33,2.5,2.96,0.636,4.06,0.433,3.88,3.41,6.43,5.18,2.36,3.35,3.72,1.83,3.19,1.69
CCTATTAGTTGACCTTAAGGGCAACCGAAGCTCG,1.43,2.7,1.27,0.764,3.46,4.4,1.93,5.12,2.39,3.64,4.16,4.56,3.45,1.41,4.9,4.36,5.34,3.66,2.12
ATCTCTAGGCAACCAAGTTCAGTGAATGCCGAAC,0.769,0.547,0.416,0.473,-0.0686,1.68,1.43,0.461,-0.516,0.951,1.25,0.473,0.591,0.688,0.505,0.9,-0.255,2.1,2.3
AATACAGGGTCACTAGGCCAGAGTTGGTACGAAT,4.05,5.77,1.25,0.486,2.23,3.38,0.712,4.44,0.618,4.29,3.56,5.2,5.06,2.8,5.94,3.51,1.21,4.26,2.58
CGTCCAAGGTCATAGGCGGTCAGTGAAGACAGAT,2.93,3.58,-0.0996,0.332,2.85,5.12,1.57,4.75,1.15,4.94,4.09,6.05,6.4,3.89,5.94,4.35,2.21,4.7,3.22
GATACAGGGTCAGCTAGAGGCCGGAGTATGGAAA,1.03,2.37,-0.293,0.124,1.78,2.59,-0.0586,3.41,0.211,4.12,3.18,5.66,4.38,1.07,4.04,2.7,0.265,2.8,0.333
TCGAGCAGGTTAGGGGCATTCAGAATGGCGTCGA,0.212,-0.145,-1.03,-1.48,0.0489,0.241,-0.0165,0.385,-0.605,1.11,0.54,0.286,0.148,-0.111,0.719,0.723,-0.36,0.187,0.474
TCATATAGGTAAAGGTCAAAGTCGAACGATATGA,4.49,5.4,2.71,1.9,5.15,5.54,1.88,6.36,3.75,5.17,4.51,6.35,5.87,1.9,7.64,3.68,0.708,4.77,2.32
TCTTGTAGATCAACAGGAGGTTAAGTAAGATCGA,1.56,0.854,0.235,0.997,-0.29,0.916,-0.272,1.46,0.0899,0.659,0.766,1.15,0.284,0.388,1.02,1.78,-0.391,0.844,-0.26
GTATATAGGTAATACAAGGTGAAAGTCCGATTGT,5.56,5.62,2.12,2.34,1.29,0.792,0.761,1.95,1.09,0.593,1.06,0.647,0.697,0.401,0.751,4.18,1.48,0.822,0.367
AGAATGAGGTTATTAAGATCAGGGAGTTGCGGTC,3.18,2.67,0.214,0.57,0.895,1.46,0.973,1.44,0.946,1.4,0.826,1.05,0.672,1.99,1.78,2.17,0.897,2.3,1.39
TCATATAGGTAAAAGGTGCAAGTCGGTGTGGTAA,4.71,3.76,0.923,0.831,1.63,0.954,0.487,0.733,1.23,0.917,0.775,0.469,0.207,1.9,1.27,0.295,-0.18,1.09,0.772
GCAGACAGGTGAAACGCAGATAACTCAGGGTGGC,1.09,0.225,0.243,-0.959,0.214,-0.239,-0.278,-0.0859,-0.365,0.56,-0.0268,0.355,0.45,-0.555,0.883,0.121,-0.589,-0.407,-0.804
ACTAGCAGGCCAACGGTCACTCAAGATTAGTCCG,1.21,1.38,-0.412,-0.352,0.237,-0.526,-0.588,0.0763,-0.817,1.64,1.57,0.906,1.57,-0.139,0.345,-0.135,-0.434,-0.505,-0.593
CTTCCAAGGTGAACAAGGTCGTTGATTACTATTC,2.37,2.58,0.501,-0.605,0.985,2.6,1.19,1.97,-0.158,2.18,2.18,1.8,1.62,1.57,1.69,3.41,2.03,6.21,2.34
GCATATAGGTAATACAAGGCGAAAGTCCGATTGT,4.13,2.28,0.423,0.106,0.176,0.00476,-0.179,0.458,-0.221,-0.0161,-0.287,0.107,0.326,0.52,0.182,2.28,-0.176,-0.126,-0.0927
CGTCCAAGGTCAGCAGGTCAGTGATAGCGACGTG,3.28,3.76,-0.113,-0.161,2.53,3.41,0.512,4.49,1.26,5.45,5.02,6.25,7.22,2.59,5.26,3.84,2.31,3.91,1.75
TCTTGTAGATCAAGCAGGTTGAGAAAGCCTGAGT,1.7,0.256,-0.788,-0.244,-0.463,0.124,-0.29,-0.172,-0.364,-0.242,-0.543,-0.355,-0.321,0.479,-0.0549,0.0431,-0.698,0.285,-0.0523
TGGAGTAGGTTAGTCGGGGCATTCAGCCAACATA,3.42,3.51,-0.389,-0.234,1.08,0.401,0.996,0.374,0.676,1.03,1.41,0.219,0.355,-0.608,0.023,1.48,0.985,2.43,1.24
AGTCACAGTTCACTAGGTAACGTAAGATTCAGCT,2.42,3.71,1.36,0.988,1.05,1.35,0.619,1.25,0.737,2.31,1.19,2.17,2.07,2.64,1.74,1.34,0.333,1.81,1.8
TCATATAGGCAATACAGGTGAAAGTCGGCATCTA,2.91,1.7,0.893,0.339,0.723,0.419,0.292,0.707,0.869,0.192,0.329,0.188,0.134,1.25,0.668,0.629,-0.127,0.582,-0.277
TAGCCTAGGTCCTTGGGCCAGTATAGTACGCATC,-1,-0.913,-2.61,-1.34,-2.22,-1.19,-1.2,-1.44,-2.43,-0.495,-0.937,-0.412,-0.296,-1.27,-0.549,-0.732,-1.37,-0.897,-1.06
